Laboratory results taken from PubChem BioAssay (NCI).
“And” between values parts separate entries of the source, which are not always exact repeats. Equal entries are not always repeated. The panel holds about 79,000 compounds, 15% with a hit somewhere; the sample as a whole holds those more often. A structure can be active in one record and inactive in another. The source made the active and inactive calls. Rule as the data show it: active = growth inhibition above about 70%; inactive = the rest.

assay: NCI Yeast Anticancer Drug Screen. Data for the mec2-1 strain (AID 157); conditions: S. cerevisiae mec2-1 strain, at 50.0 µM, stronger effect = higher value
Outline: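 Readout is yeast growth inhibition, normalised to vehicle-treated controls, in the mec2-1 strain exposed to compound.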

Q: For `O=C1C(CN2CCCCC2)CCCC1CN1CCCCC1` (stereo unspecified), which growth inhibition is on record?
A: -11.6% (inactive) and 24.8% (inactive)

Q: With `NC(=O)c1cc(Br)cc(Br)c1O` as the compound, how does the growth inhibition read?
A: 75.1% (active)

Q: With `CN(C)c1ccc(/C=C/c2ccc3ccccc3[n+]2C)cc1` as the compound, how does the growth inhibition read?
A: 99% (active)

Q: Which growth inhibition does the source give for `C1=C(CN2CCCCC2)COc2ccccc21` here?
A: 22.9% (inactive)

Q: Which growth inhibition does the source give for `O=C1Nc2ccccc2C1(O)C/C(=N/O)c1ccc2ccccc2c1` (stereo unspecified) here?
A: 13.9% (inactive)

Q: Which growth inhibition does the source give for `CC(C)(S)C(N)C(=O)O` (stereo unspecified) here?
A: -9.15% (inactive) and 2.8% (inactive) and -17.5% (inactive)

Q: With `COC(=O)[C@@H](NS(=O)(=O)CC12CCC(CC1)C2(C)C)C(C)(C)C` as the compound, how does the growth inhibition read?
A: 26.1% (inactive)

Q: For `CN(CCN1C(=O)c2cccc3cccc(c23)C1=O)CCN1C(=O)c2cccc3cccc(c23)C1=O`, which growth inhibition is on record?
A: 98.2% (active)

Q: Which growth inhibition does the source give for `CN(C)CCCN=c1c2ccccc2n(O)c2cccc([N+](=O)[O-])c12` here?
A: 26.8% (inactive)

Q: Which growth inhibition does the source give for `O=C(/C=C/c1ccc(Cl)cc1)NC1C=Nc2ccc([N+](=O)[O-])cc2NC1=O` (stereo unspecified) here?
A: 96.5% (active)

Q: With `O=C(CC(=O)CC(O)(c1ccccc1)c1ccccc1)CC(=O)c1ccccc1` as the compound, how does the growth inhibition read?
A: 98% (active)

Q: For `O=C(c1ccc(Cl)cc1)C(O)c1ccc(Cl)cc1` (stereo unspecified), which growth inhibition is on record?
A: 12.4% (inactive)

Q: For `COc1ccc2c(c1)C(Cc1ccc(Oc3ccc(CC4c5cc(OC)ccc5CC[N+]4(C)C)cc3)cc1)[N+](C)(C)CC2` (stereo unspecified), which growth inhibition is on record?
A: 97.2% (active)

Q: Which growth inhibition does the source give for `O=C(NO)c1cccnc1` here?
A: 16.1% (inactive)

Q: With `Oc1c(Cl)c(Cl)c(Cl)c2ccccc12` as the compound, how does the growth inhibition read?
A: 96.8% (active)

Q: For `CSC1SCC2C(=O)N(C)C(C(C)C)C(=O)OCC(NC(=O)c3cnc4ccccc4n3)C(=O)NC(C)C(=O)N(C)C1C(=O)N(C)C(C(C)C)C(=O)OCC(NC(=O)c1cnc3ccccc3n1)C(=O)NC(C)C(=O)N2C` (stereo unspecified), which growth inhibition is on record?
A: 99.5% (active) and 91.7% (active)

Q: With `O=C(O)C1(Cc2ccccc2)Cc2cc3c(cc2C1)CCC3` as the compound, how does the growth inhibition read?
A: 92% (active)

Q: With `CC1=C(C(=O)Nc2c(C)cccc2C)C(c2ccc3c(c2)OCO3)C(C(=O)Nc2c(C)cccc2C)=C(C)N1` as the compound, how does the growth inhibition read?
A: 86.9% (active)

Q: For `COc1cc2c(c3c1/c(=N/N(C)C)c1ccccc1n3C)C=CC(C)(C)O2`, which growth inhibition is on record?
A: 1% (inactive)

Q: Which growth inhibition does the source give for `CC(=O)Nc1nc(N)c2ncn(C3OC(C(O)CO)C(O)C3O)c2n1` (stereo unspecified) here?
A: 0.35% (inactive) and -7.5% (inactive)

Q: With `CC(C)(Cc1nocc1C(C)(C)CC#N)c1cc(CC(C)(C)C2(C)OCCO2)no1` as the compound, how does the growth inhibition read?
A: 9.45% (inactive)

Q: For `CCOC(=O)c1c[nH]c2c(ccc3cccnc32)c1=O`, which growth inhibition is on record?
A: 13.9% (inactive) and 12.2% (inactive)

Q: With `Cc1ncc(C[n+]2cccc(CCO)c2C)c(N)n1` as the compound, how does the growth inhibition read?
A: 40.5% (inactive) and 38% (inactive)

Q: For `Clc1ccc2c(c1)[nH]c1c2nc2ccccn21`, which growth inhibition is on record?
A: -11.3% (inactive) and 67.4% (inactive)

Q: With `O=C(O)c1ccccc1C(=O)O` as the compound, how does the growth inhibition read?
A: -14.8% (inactive) and 5.1% (inactive)

Q: For `COC1/C=C/OC2(C)Oc3c(C)c(O)c4c(c3C2=O)C(=O)C=C(NC(=O)/C(C)=C\C=C\C(C)C2OC(C)(C)OC(C2C)C(C)C(OC(C)=O)C1C)C4=O` (stereo unspecified), which growth inhibition is on record?
A: 57.3% (inactive)

Q: With `CCN(CC)CCCn1c2cc(=O)c(=O)cc-2[nH]c2cc(C)ccc21` as the compound, how does the growth inhibition read?
A: -4.3% (inactive)

Q: Which growth inhibition does the source give for `O=[N+]([O-])c1ccc(N/N=C/CC(O)(C(F)(F)F)C(F)(F)F)c([N+](=O)[O-])c1` here?
A: 91.5% (active)

Q: Which growth inhibition does the source give for `OCc1ccccc1C(c1ccccc1)c1ccccc1` here?
A: 64.7% (inactive)

Q: For `COc1ccc2[nH]c3c(C)c4ccncc4c(C)c3c2c1`, which growth inhibition is on record?
A: 93.7% (active) and 99.5% (active)

Q: With `CC(C)CCC[C@@H](C)[C@H]1CC[C@H]2[C@@H]3CC=C4N5CCCN=C5CC[C@]4(C)[C@H]3CC[C@]12C` as the compound, how does the growth inhibition read?
A: 98.7% (active)

Q: With `CC(C)CCCC(C)C1CCC2C3CC=C4CC([n+]5cccc6ccccc65)CCC4(C)C3CCC12C` (stereo unspecified) as the compound, how does the growth inhibition read?
A: 95.4% (active)

Q: With `O=C1/C(=C/c2ccc(Cl)cc2)CNC/C1=C\c1ccc(Cl)cc1` as the compound, how does the growth inhibition read?
A: 81.8% (active) and 89.5% (active)

Q: For `CCn1c2ccccc2c2ccc(N=Cc3ccc(N(C)C)cc3)cc21`, which growth inhibition is on record?
A: 41.5% (inactive)

Q: For `O=C1NC(=O)c2cc([N+](=O)[O-])ccc21`, which growth inhibition is on record?
A: -21.9% (inactive) and 3.5% (inactive)

Q: With `O=c1[nH]c(SCc2c(Cl)c(Cl)c(Cl)c(Cl)c2Cl)nc(=S)[nH]1` as the compound, how does the growth inhibition read?
A: 38.8% (inactive)

Q: With `Cn1c2nc3ccccc3c-2cc2ccccc21` as the compound, how does the growth inhibition read?
A: 77.8% (active) and 71.2% (active)

Q: Which growth inhibition does the source give for `O=Cc1cc(Br)ccc1O` here?
A: 92.5% (active) and 98% (active)

assay: NCI Yeast Anticancer Drug Screen. Data for the sgs1 mgt1 strain (AID 161);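 also: 0% = growth of cultures given vehicle only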; conditions: S. cerevisiae sgs1 mgt1 strain, at 5.0 µM (retest, dose inferred, filed as 0.5), stronger effect = higher value
Outline: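 Compounds are added to genetically altered yeast, and growth is compared with cultures given vehicle alone to give percent inhibition.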

Q: Which growth inhibition does the source give for `O=C1C(CN2CCCCC2)CCCC1CN1CCCCC1` (stereo unspecified) here?
A: 1% (inactive)

Q: With `NC(=O)c1cc(Br)cc(Br)c1O` as the compound, how does the growth inhibition read?
A: 9% (inactive)

Q: With `CN(C)c1ccc(/C=C/c2ccc3ccccc3[n+]2C)cc1` as the compound, how does the growth inhibition read?
A: 11% (inactive)

Q: With `C1=C(CN2CCCCC2)COc2ccccc21` as the compound, how does the growth inhibition read?
A: -7% (inactive)

Q: Which growth inhibition does the source give for `O=C1Nc2ccccc2C1(O)C/C(=N/O)c1ccc2ccccc2c1` (stereo unspecified) here?
A: 71% (active)

Q: Which growth inhibition does the source give for `CC(C)(S)C(N)C(=O)O` (stereo unspecified) here?
A: -2% (inactive)

Q: With `COC(=O)[C@@H](NS(=O)(=O)CC12CCC(CC1)C2(C)C)C(C)(C)C` as the compound, how does the growth inhibition read?
A: 16% (inactive)

Q: Which growth inhibition does the source give for `CN(CCN1C(=O)c2cccc3cccc(c23)C1=O)CCN1C(=O)c2cccc3cccc(c23)C1=O` here?
A: 69% (inactive)

Q: For `CN(C)CCCN=c1c2ccccc2n(O)c2cccc([N+](=O)[O-])c12`, which growth inhibition is on record?
A: 2% (inactive)

Q: Which growth inhibition does the source give for `O=C(/C=C/c1ccc(Cl)cc1)NC1C=Nc2ccc([N+](=O)[O-])cc2NC1=O` (stereo unspecified) here?
A: 29% (inactive)

Q: For `O=C(CC(=O)CC(O)(c1ccccc1)c1ccccc1)CC(=O)c1ccccc1`, which growth inhibition is on record?
A: 0% (inactive)

Q: With `O=C(c1ccc(Cl)cc1)C(O)c1ccc(Cl)cc1` (stereo unspecified) as the compound, how does the growth inhibition read?
A: -2% (inactive) and 4% (inactive)

Q: Which growth inhibition does the source give for `COc1ccc2c(c1)C(Cc1ccc(Oc3ccc(CC4c5cc(OC)ccc5CC[N+]4(C)C)cc3)cc1)[N+](C)(C)CC2` (stereo unspecified) here?
A: -7% (inactive)

Q: Which growth inhibition does the source give for `O=C(NO)c1cccnc1` here?
A: -4% (inactive)

Q: Which growth inhibition does the source give for `Oc1c(Cl)c(Cl)c(Cl)c2ccccc12` here?
A: 38% (inactive)

Q: Which growth inhibition does the source give for `CSC1SCC2C(=O)N(C)C(C(C)C)C(=O)OCC(NC(=O)c3cnc4ccccc4n3)C(=O)NC(C)C(=O)N(C)C1C(=O)N(C)C(C(C)C)C(=O)OCC(NC(=O)c1cnc3ccccc3n1)C(=O)NC(C)C(=O)N2C` (stereo unspecified) here?
A: 2% (inactive) and 98% (active)

Q: Which growth inhibition does the source give for `O=C(O)C1(Cc2ccccc2)Cc2cc3c(cc2C1)CCC3` here?
A: 0% (inactive)

Q: Which growth inhibition does the source give for `CC1=C(C(=O)Nc2c(C)cccc2C)C(c2ccc3c(c2)OCO3)C(C(=O)Nc2c(C)cccc2C)=C(C)N1` here?
A: 4% (inactive)

Q: With `COc1cc2c(c3c1/c(=N/N(C)C)c1ccccc1n3C)C=CC(C)(C)O2` as the compound, how does the growth inhibition read?
A: 36% (inactive)

Q: Which growth inhibition does the source give for `CC(=O)Nc1nc(N)c2ncn(C3OC(C(O)CO)C(O)C3O)c2n1` (stereo unspecified) here?
A: -3% (inactive)

Q: Which growth inhibition does the source give for `CC(C)(Cc1nocc1C(C)(C)CC#N)c1cc(CC(C)(C)C2(C)OCCO2)no1` here?
A: -8% (inactive)

Q: Which growth inhibition does the source give for `CCOC(=O)c1c[nH]c2c(ccc3cccnc32)c1=O` here?
A: 8% (inactive) and -1% (inactive)

Q: Which growth inhibition does the source give for `Cc1ncc(C[n+]2cccc(CCO)c2C)c(N)n1` here?
A: -15% (inactive) and 10% (inactive)

Q: With `Clc1ccc2c(c1)[nH]c1c2nc2ccccn21` as the compound, how does the growth inhibition read?
A: 50% (inactive)

Q: For `O=C(O)c1ccccc1C(=O)O`, which growth inhibition is on record?
A: 0% (inactive)

Q: For `COC1/C=C/OC2(C)Oc3c(C)c(O)c4c(c3C2=O)C(=O)C=C(NC(=O)/C(C)=C\C=C\C(C)C2OC(C)(C)OC(C2C)C(C)C(OC(C)=O)C1C)C4=O` (stereo unspecified), which growth inhibition is on record?
A: -3% (inactive)

Q: Which growth inhibition does the source give for `CCN(CC)CCCn1c2cc(=O)c(=O)cc-2[nH]c2cc(C)ccc21` here?
A: 2% (inactive)

Q: With `O=[N+]([O-])c1ccc(N/N=C/CC(O)(C(F)(F)F)C(F)(F)F)c([N+](=O)[O-])c1` as the compound, how does the growth inhibition read?
A: -1% (inactive)

Q: With `OCc1ccccc1C(c1ccccc1)c1ccccc1` as the compound, how does the growth inhibition read?
A: -1% (inactive)

Q: For `COc1ccc2[nH]c3c(C)c4ccncc4c(C)c3c2c1`, which growth inhibition is on record?
A: 39% (inactive)

Q: Which growth inhibition does the source give for `CC(C)CCC[C@@H](C)[C@H]1CC[C@H]2[C@@H]3CC=C4N5CCCN=C5CC[C@]4(C)[C@H]3CC[C@]12C` here?
A: -15% (inactive)

Q: With `CC(C)CCCC(C)C1CCC2C3CC=C4CC([n+]5cccc6ccccc65)CCC4(C)C3CCC12C` (stereo unspecified) as the compound, how does the growth inhibition read?
A: 60% (inactive)

Q: With `O=C1/C(=C/c2ccc(Cl)cc2)CNC/C1=C\c1ccc(Cl)cc1` as the compound, how does the growth inhibition read?
A: 88% (active) and 58% (inactive)

Q: For `CCn1c2ccccc2c2ccc(N=Cc3ccc(N(C)C)cc3)cc21`, which growth inhibition is on record?
A: 2% (inactive)

Q: With `O=C1NC(=O)c2cc([N+](=O)[O-])ccc21` as the compound, how does the growth inhibition read?
A: -2% (inactive)

Q: Which growth inhibition does the source give for `O=c1[nH]c(SCc2c(Cl)c(Cl)c(Cl)c(Cl)c2Cl)nc(=S)[nH]1` here?
A: 3% (inactive)

Q: With `Cn1c2nc3ccccc3c-2cc2ccccc21` as the compound, how does the growth inhibition read?
A: 38% (inactive)

Q: With `O=Cc1cc(Br)ccc1O` as the compound, how does the growth inhibition read?
A: 10% (inactive) and 4% (inactive)
